Measurements as given in the supplement of paper PMC10849652.
Targets with a hit are over-represented here; the source holds about 8,800 in all. About 0.5% of all pairs of compound and target were hits.

Assays:
Assay in all cases: log2 fold change, soluble protein after heating vs DMSO (PISA); higher = thermal stabilisation; K562 lysate, 10 uM; active = over 0.2 and 3.5 SD of the protein, either way, in both replicates (recomputed)
[1] = compound: C1=CC=C(C=C1)[C@H](COC2=CC3=C(C=C2)NC(=O)N3)NC(=O)C4=CC=CN(C4=O)CC5=CC(=C(C=C5)F)F
How it was run: (§1)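 Quantification was by TMTpro 16plex LC-MS/MS with equalised channel sums, applied to the supernatant after 21,000xg for 90 min. Samples were crude K562 extract at 1 mg/mL protein in PBS pH 7.4 with 1 mM MgCl2, treated with 10 μM compound for 30 min, heated for 3 min across 48°C-58°C, pooled and brought to 0.5% NP-40 at 4°C. Values are log-two fold changes in thermal stability relative to solvent controls, from duplicates.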

[2] = compound: CC1=C(SC2=C1C(=N[C@H](C3=NN=C(N32)C)CC(=O)N)C4=CC=C(C=C4)Cl)C
How it was run: as §1

[3] = compound: CC1=C2C(=CC=C1)N=C(N(C2=O)C3=CC=CC=C3C)CN4C=NC5=C(N=CN=C54)N
How it was run: as §1

[4] = compound: Cc1sc2c(c1C)C(c1ccc(Cl)cc1)=N[C@@H](CC(=O)OC(C)(C)C)c1nnc(C)n1-2
How it was run: as §1

[5] = compound: c1ccc([C@@H]2C[C@H]2NC2CCNCC2)cc1
How it was run: as §1

Measured: log2 fold change

KEAP1 (UniProt Q14145)
inactive: [1] 0.029 | [2] 0.016 | [3] 0.014 | [4] -0.018 | [5] -0.02

HNRNPM (UniProt M0QZM1)
inactive: [1] -0.093 | [2] -0.092 | [3] -0.01 | [4] 0.152

HMGCS1 (UniProt Q01581)
Sequence of UniProt Q01581 (Q01581 whole entry, looked up): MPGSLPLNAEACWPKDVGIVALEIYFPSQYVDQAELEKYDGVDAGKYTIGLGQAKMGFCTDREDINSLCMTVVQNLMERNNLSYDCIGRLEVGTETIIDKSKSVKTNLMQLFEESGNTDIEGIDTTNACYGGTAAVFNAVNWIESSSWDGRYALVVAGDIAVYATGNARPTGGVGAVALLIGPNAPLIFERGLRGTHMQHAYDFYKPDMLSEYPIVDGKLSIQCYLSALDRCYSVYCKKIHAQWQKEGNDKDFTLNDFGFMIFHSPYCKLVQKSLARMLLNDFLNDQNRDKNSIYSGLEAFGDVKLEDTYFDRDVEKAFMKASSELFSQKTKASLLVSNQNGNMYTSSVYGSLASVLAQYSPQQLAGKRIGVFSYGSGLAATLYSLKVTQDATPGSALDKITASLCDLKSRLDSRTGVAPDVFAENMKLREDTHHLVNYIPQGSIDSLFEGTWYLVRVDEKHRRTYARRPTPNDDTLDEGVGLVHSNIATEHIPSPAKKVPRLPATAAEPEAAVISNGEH
inactive: [1] 0.043 | [2] -0.022 | [3] 0.02 | [4] 0.003 | [5] -0.009

IRF2BP1 (UniProt Q8IU81)
inactive: [1] -0.048 | [2] -0.013 | [3] -0.043 | [4] 0.017 | [5] -0.045

GPR108 (UniProt Q9NPR9)
inactive: [1] 0.059 | [2] -0.053 | [3] 0.005 | [4] -0.066 | [5] 0.014

IFNGR1 (UniProt P15260)
inactive: [1] 0.094 | [2] 0.083 | [3] 0.142 | [4] -0.299 | [5] -0.479

IARS2 (UniProt Q9NSE4)
inactive: [1] 0.004 | [2] 0.013 | [3] -0.006 | [4] 0.028 | [5] 0.119

HADH isoform 2 (UniProt Q16836)
inactive: [1] 0.012 | [2] 0.004 | [3] -0.047 | [4] 0.013 | [5] 0.086

KHK isoform 2 (UniProt P50053)
inactive: [1] -0.01 | [2] 0.034 | [3] -0.003 | [4] -0.137 | [5] 0.142

HNRNPL (UniProt P14866)
Sequence of UniProt P14866 (P14866 whole entry, looked up): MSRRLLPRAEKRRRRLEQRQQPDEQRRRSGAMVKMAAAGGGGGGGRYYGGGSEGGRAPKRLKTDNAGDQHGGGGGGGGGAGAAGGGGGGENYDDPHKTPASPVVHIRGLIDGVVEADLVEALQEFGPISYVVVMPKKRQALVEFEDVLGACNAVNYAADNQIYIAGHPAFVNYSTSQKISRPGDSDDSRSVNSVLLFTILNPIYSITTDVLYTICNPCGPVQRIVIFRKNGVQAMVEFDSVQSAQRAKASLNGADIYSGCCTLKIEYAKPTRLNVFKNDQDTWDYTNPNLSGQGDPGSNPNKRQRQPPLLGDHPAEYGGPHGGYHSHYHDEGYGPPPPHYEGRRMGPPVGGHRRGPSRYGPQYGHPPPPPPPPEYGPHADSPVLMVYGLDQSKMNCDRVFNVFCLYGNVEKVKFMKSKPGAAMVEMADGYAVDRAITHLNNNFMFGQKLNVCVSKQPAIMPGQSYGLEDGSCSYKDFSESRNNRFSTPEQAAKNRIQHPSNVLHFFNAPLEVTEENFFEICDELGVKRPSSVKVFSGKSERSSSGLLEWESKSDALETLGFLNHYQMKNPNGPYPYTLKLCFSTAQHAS
inactive: [1] -0.01 | [2] -0.024 | [3] 0.04 | [4] 0.039 | [5] 0.071

HAUS8 (UniProt Q9BT25)
Sequence of UniProt Q9BT25 (Q9BT25 whole entry, looked up): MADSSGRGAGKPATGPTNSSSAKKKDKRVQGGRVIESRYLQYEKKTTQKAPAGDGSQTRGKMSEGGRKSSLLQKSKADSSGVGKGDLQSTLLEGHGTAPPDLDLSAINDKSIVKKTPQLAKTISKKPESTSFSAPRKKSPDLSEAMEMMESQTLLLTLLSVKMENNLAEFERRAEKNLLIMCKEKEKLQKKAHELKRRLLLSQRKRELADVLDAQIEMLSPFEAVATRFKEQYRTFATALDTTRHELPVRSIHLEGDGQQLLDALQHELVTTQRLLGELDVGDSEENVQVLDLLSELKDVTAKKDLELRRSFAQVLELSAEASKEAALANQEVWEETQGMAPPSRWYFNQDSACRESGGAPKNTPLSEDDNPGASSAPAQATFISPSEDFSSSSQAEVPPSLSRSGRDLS
inactive: [1] 0.016 | [2] -0.029 | [3] 0 | [4] 0.009 | [5] 0

KARS1 (UniProt Q15046)
inactive: [1] 0.005 | [2] 0.019 | [3] 0.002 | [4] 0.045 | [5] 0.045

ILK (UniProt Q13418)
inactive: [1] -0.009 | [2] -0.019 | [3] 0.004 | [4] 0.027 | [5] -0.002

HNRNPUL1 (UniProt Q9BUJ2)
Sequence of UniProt Q9BUJ2 (Q9BUJ2 whole entry, looked up): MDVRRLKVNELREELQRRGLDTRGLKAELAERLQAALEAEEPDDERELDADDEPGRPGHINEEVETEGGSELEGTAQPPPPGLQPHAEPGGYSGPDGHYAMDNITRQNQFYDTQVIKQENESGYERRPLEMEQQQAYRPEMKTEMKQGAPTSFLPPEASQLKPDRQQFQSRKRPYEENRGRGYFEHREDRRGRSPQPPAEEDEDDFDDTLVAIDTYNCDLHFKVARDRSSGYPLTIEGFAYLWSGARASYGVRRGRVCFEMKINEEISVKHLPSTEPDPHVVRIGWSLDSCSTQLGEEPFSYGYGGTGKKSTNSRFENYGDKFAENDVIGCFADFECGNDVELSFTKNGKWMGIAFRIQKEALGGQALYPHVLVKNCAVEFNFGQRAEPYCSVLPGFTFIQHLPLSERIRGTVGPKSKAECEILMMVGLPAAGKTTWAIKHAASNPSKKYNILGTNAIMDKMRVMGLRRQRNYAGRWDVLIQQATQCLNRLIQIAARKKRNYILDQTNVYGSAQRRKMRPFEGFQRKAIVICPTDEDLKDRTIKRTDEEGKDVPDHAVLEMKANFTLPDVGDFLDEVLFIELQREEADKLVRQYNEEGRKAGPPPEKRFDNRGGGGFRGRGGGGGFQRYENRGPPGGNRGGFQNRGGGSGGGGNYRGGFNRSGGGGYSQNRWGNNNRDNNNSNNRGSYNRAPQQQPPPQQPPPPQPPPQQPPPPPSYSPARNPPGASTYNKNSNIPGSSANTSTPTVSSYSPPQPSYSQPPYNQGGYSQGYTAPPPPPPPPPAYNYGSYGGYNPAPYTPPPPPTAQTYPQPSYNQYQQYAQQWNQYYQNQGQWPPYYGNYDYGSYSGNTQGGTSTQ
inactive: [1] 0.043 | [2] -0.022 | [3] -0.028 | [4] -0.003 | [5] -0.006

GLYR1 (UniProt Q49A26)
inactive: [1] -0.179 | [2] 0.066 | [3] -0.128 | [4] 0.142 | [5] 0.043

HELQ (UniProt Q8TDG4)
inactive: [1] 0.033 | [2] 0.028 | [3] 0.005 | [4] -0.004 | [5] -0.074

HSP90AA4P (UniProt Q58FG1)
inactive: [1] 0.012 | [2] 0.1 | [3] -0.008 | [4] -0.101 | [5] -0.308

HDAC1 (UniProt Q13547)
inactive: [1] -0.04 | [2] 0.02 | [3] 0.001 | [4] -0.025 | [5] -0.015

KDM5C (UniProt P41229)
inactive: [1] -0.01 | [2] 0 | [3] 0.008 | [4] -0.01 | [5] 0.032

HMGCL (UniProt P35914)
inactive: [1] 0.057 | [2] -0.017 | [3] 0.058 | [4] 0.046 | [5] 0.006

INTS3 (UniProt Q68E01)
inactive: [1] 0.017 | [2] 0.063 | [3] -0.043 | [4] -0.06 | [5] 0.074

KCT2 (UniProt Q8NC54)
Sequence of UniProt Q8NC54 (Q8NC54 whole entry, looked up): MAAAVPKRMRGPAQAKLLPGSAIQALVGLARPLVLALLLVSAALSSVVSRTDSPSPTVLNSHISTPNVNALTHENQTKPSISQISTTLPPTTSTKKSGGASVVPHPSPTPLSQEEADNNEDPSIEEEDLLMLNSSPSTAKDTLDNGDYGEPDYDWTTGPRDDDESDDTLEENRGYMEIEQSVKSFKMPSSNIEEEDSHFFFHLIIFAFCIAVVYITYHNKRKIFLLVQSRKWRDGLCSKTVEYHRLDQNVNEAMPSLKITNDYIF
inactive: [1] 0.069 | [2] -0.008 | [3] -0.05 | [4] -0.033 | [5] -0.173

GRK6 isoform 2 (UniProt P43250)
inactive: [1] 0.086 | [2] -0.034 | [3] -0.135 | [4] 0.084 | [5] -0.018

GRB10 (UniProt Q13322)
inactive: [1] 0.03 | [2] 0.022 | [3] 0.024 | [4] 0.045 | [5] -0.078

GOLPH3 (UniProt Q9H4A6)
Sequence of UniProt Q9H4A6 (Q9H4A6 whole entry, looked up): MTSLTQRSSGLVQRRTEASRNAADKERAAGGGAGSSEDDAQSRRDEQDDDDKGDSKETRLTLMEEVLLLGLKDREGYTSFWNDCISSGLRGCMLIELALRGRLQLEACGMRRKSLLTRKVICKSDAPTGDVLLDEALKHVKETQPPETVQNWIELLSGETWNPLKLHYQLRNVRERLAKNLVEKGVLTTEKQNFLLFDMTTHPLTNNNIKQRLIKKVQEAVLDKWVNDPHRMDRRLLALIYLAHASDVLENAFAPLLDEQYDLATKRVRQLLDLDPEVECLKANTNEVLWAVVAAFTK
inactive: [1] -0.067 | [2] 0.018 | [3] 0.022 | [4] -0.089 | [5] 0.008

HSD17B12 (UniProt Q53GQ0)
inactive: [1] -0.127 | [2] -0.006 | [3] 0.059 | [4] 0.031 | [5] -0.108

HAUS2 (UniProt Q9NVX0)
inactive: [1] -0.186 | [2] 0.148 | [3] 0.077 | [4] 0.016 | [5] 0.176

IRAK1 (UniProt P51617)
inactive: [1] -0.146 | [2] -0.028 | [3] -0.001 | [4] 0.004 | [5] 0.026

HAUS3 (UniProt Q68CZ6)
inactive: [1] -0.035 | [2] 0.023 | [3] 0.051 | [4] -0.032 | [5] 0.064

GSTCD (UniProt Q8NEC7)
Sequence of UniProt Q8NEC7 (Q8NEC7 whole entry, looked up): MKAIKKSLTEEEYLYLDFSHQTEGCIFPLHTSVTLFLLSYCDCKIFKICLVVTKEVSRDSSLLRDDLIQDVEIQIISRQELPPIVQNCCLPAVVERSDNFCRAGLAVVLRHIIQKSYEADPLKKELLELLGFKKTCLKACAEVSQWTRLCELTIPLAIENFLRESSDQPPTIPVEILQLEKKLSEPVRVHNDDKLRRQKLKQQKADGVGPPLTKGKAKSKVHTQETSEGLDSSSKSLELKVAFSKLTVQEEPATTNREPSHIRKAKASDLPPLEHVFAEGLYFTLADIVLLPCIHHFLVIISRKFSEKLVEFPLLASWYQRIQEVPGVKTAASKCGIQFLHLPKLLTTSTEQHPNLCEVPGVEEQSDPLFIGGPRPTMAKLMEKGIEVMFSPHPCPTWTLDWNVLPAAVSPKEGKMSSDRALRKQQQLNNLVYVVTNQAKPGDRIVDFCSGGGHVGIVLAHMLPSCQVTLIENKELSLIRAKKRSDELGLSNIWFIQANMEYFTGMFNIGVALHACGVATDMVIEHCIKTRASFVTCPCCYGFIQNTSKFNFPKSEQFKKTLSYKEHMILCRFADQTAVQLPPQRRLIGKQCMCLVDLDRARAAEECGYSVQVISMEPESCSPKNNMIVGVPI
inactive: [1] -0.048 | [2] -0.048 | [3] -0.076 | [4] -0.055 | [5] 0.007

HMGN5 (UniProt Q5JSK9)
inactive: [1] -0.067 | [2] 0.015

HNRNPL, A0A3B3ITJ4
inactive: [1] -0.063 | [2] -0.011

HADHB (UniProt P55084)
inactive: [1] 0.053 | [2] 0.021 | [3] 0.105 | [4] 0.167 | [5] -0.048

INTS8 (UniProt Q75QN2)
inactive: [1] 0.021 | [2] -0.085 | [3] -0.002 | [4] 0.023 | [5] 0.081

IGF2BP2 (UniProt Q9Y6M1)
inactive: [1] -0.041 | [2] -0.004 | [3] 0.012 | [4] 0.022 | [5] 0.008

INTS5 (UniProt Q6P9B9)
inactive: [1] -0.086 | [2] -0.034 | [3] -0.019 | [4] 0.015 | [5] 0.127

GTF2H4 (UniProt Q92759)
Sequence of UniProt Q92759 (Q92759 whole entry, looked up): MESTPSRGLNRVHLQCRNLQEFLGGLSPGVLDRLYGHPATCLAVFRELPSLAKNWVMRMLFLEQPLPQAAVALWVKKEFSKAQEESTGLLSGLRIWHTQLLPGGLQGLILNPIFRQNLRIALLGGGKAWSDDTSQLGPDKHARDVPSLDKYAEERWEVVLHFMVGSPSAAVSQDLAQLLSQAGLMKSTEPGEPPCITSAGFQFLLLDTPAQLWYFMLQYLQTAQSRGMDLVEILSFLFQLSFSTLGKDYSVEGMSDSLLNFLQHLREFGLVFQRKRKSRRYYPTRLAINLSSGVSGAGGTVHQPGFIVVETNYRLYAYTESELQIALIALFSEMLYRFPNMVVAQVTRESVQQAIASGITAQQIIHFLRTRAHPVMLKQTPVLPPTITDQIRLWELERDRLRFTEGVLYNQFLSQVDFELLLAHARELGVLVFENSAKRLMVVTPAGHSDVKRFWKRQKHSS
inactive: [1] -0.08 | [2] 0.044 | [3] 0.039 | [4] 0.015 | [5] 0.02

HMBOX1 isoform 5 (UniProt Q6NT76)
Sequence of UniProt Q6NT76 (Q6NT76 whole entry, looked up): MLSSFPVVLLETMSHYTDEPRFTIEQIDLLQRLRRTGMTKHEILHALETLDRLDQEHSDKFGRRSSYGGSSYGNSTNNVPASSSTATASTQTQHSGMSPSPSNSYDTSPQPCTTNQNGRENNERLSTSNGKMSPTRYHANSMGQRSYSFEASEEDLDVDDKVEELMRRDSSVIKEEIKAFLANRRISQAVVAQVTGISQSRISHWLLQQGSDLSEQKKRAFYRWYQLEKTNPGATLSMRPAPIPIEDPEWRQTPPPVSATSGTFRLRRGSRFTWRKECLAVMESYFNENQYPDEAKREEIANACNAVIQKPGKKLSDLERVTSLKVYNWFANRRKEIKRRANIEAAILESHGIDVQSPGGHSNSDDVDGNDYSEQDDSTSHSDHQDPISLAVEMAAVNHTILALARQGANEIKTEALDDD
inactive: [1] 0.016 | [2] -0.008 | [3] 0.055 | [4] 0.027 | [5] -0.114

KIAA0930 isoform 2 (UniProt Q6ICG6)
inactive: [1] 0.3 | [2] -0.034 | [3] -0.051 | [4] 0.07 | [5] 0.031

HMGN5 (UniProt P82970)
inactive: [1] 0.033 | [2] 0.05 | [3] -0.008 | [4] -0.026 | [5] 0.083

IFITM3 (UniProt Q01628)
inactive: [1] -0.011 | [2] -0.078 | [3] -0.118 | [4] -0.088 | [5] 0.026

KDM6A (UniProt O15550)
inactive: [1] -0.024 | [2] -0.019 | [3] 0.049 | [4] -0.03 | [5] 0.008

HLTF (UniProt Q14527)
inactive: [1] -0.053 | [2] -0.006 | [3] -0.065 | [4] 0.028 | [5] 0.011

KBTBD4 isoform 2 (UniProt Q9NVX7)
Sequence of UniProt Q9NVX7 (Q9NVX7 whole entry, looked up): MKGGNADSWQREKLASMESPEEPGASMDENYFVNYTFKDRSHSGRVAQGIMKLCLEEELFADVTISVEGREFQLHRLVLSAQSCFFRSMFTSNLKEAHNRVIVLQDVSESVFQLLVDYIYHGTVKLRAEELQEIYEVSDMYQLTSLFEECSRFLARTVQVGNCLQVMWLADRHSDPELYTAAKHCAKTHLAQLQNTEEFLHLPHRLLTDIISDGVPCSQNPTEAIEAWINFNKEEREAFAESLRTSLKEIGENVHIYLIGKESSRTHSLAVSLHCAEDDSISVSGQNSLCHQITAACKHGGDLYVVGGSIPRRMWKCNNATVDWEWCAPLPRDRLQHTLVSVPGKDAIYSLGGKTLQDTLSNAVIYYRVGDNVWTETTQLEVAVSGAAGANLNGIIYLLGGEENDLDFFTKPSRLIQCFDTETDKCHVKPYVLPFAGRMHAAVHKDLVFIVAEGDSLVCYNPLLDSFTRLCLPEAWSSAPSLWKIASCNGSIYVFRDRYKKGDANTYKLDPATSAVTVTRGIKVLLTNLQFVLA
inactive: [1] -0.014 | [2] -0.003 | [3] -0.106 | [4] -0.025 | [5] 0.016

ISOC2 (UniProt Q96AB3)
inactive: [1] -0.014 | [2] 0.035 | [3] 0.085 | [4] 0.03 | [5] -0.031

HAUS6 (UniProt Q7Z4H7)
inactive: [1] 0 | [2] -0.012 | [3] 0.021 | [4] 0.005 | [5] 0.041

GNE isoform 2 (UniProt Q9Y223)
inactive: [1] -0.072 | [2] 0.006 | [3] 0.023 | [4] 0.007 | [5] 0.06

INTS14 (UniProt Q96SY0)
inactive: [1] 0.067 | [2] 0.034 | [3] -0.038 | [4] 0.007 | [5] 0.009

HDAC6 (UniProt Q9UBN7)
inactive: [1] 0.029 | [2] 0.036 | [3] -0.017 | [4] -0.007 | [5] 0.042

GMIP (UniProt Q9P107)
inactive: [1] 0.023 | [2] -0.04 | [3] -0.04 | [4] -0.018 | [5] 0.054

KHDRBS1 (UniProt Q07666)
inactive: [1] -0.04 | [2] 0.027 | [3] 0 | [4] 0.058 | [5] 0.045

GUSB (UniProt P08236)
inactive: [1] 0.035 | [2] 0.022 | [3] 0.016 | [4] -0.051 | [5] -0.313

HACE1 (UniProt Q8IYU2)
inactive: [1] -0.03 | [2] 0.08 | [3] 0.07 | [4] -0.115 | [5] -0.377

ILKAP (UniProt Q9H0C8)
inactive: [1] -0.004 | [2] -0.004 | [3] -0.013 | [4] 0.013 | [5] 0.009
